We go through nine compounds from PubChem BioAssay (NCI).

The panel holds about 83,000 compounds, 20% with a hit somewhere; the sample as a whole holds those more often.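 Method: cells in 96-well plates; compound added at one concentration; 48 h incubation; percent growth measured; values under 10 scored active.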 A number with no mark means an inactive call. Active and inactive are the calls of the source.

Some test systems named below: SR leukemia; RPMI-8226 leukemia; OVCAR-8 ovarian; OVCAR-5 ovarian; OVCAR-4 ovarian; IGROV1 ovarian; OVCAR-3 ovarian; HS 578T breast; NCI/ADR-RES ovarian; T-47D breast; BT-549 breast; MDA-MB-435 melanoma; SW-620 colon; MCF7 breast; HCT-116 colon; HCC-2998 colon; KM12 colon; SK-OV-3 ovarian.
Holding throughout (test): NCI-60 one-dose screen, 48 h (100 = growth as untreated, 0 = no growth, -100 = all killed)
Common to all, as to details: 10 µM

For `COc1ccc(-c2nc(-c3nc4ccc(OC)cc4[nH]3)c3ccccn23)cc1`, the growth in the experiment with SR leukemia was 32.4%; in the experiment with RPMI-8226 leukemia, 3.21% (active); in the experiment with OVCAR-8 ovarian, 30.8%; in the experiment with OVCAR-5 ovarian, 89.7%; in the experiment with OVCAR-4 ovarian, 50.5%; in the experiment with IGROV1 ovarian it was 57.2%. For the same compound, the growth in the experiment with OVCAR-3 ovarian was 81.8%; with HS 578T breast, 80%; in the experiment on NCI/ADR-RES ovarian, 50.9%; with T-47D breast it was 36.7%; in the experiment on BT-549 breast it was 77.6%; in the experiment on MDA-MB-435 melanoma it was 81.5%. The growth in the experiment with SW-620 colon is 93.3%; in the experiment on MCF7 breast it was 69.4%; in the experiment on HCT-116 colon, 66.4%; in the experiment with HCC-2998 colon it was 86.4%.
Take `C=CCN1C(=O)/C(=C\c2ccc3c(c2)CCC3)SC1=S`: the growth was 93.1% in the experiment on SR leukemia; 91.9% in the experiment with RPMI-8226 leukemia; 104% with OVCAR-8 ovarian; 99.8% in the experiment with OVCAR-5 ovarian; 106% in the experiment with OVCAR-4 ovarian; 106% in the experiment with IGROV1 ovarian. Besides, the growth is 109% in the experiment with OVCAR-3 ovarian; 112% with HS 578T breast; 105% in the experiment with NCI/ADR-RES ovarian; 91.5% in the experiment with T-47D breast; 93.5% with BT-549 breast; 109% in the experiment with MDA-MB-435 melanoma. Moreover, the growth was 104% in the experiment with SW-620 colon; 103% in the experiment with MCF7 breast; 99.8% in the experiment on HCT-116 colon; 106% in the experiment on HCC-2998 colon; 104% with KM12 colon.
Turning to `O=C(Nc1cccc(-c2nc3ccccc3[nH]2)c1)c1cccc(NC(=O)c2ccco2)c1`, the growth was 23.5% in the experiment on SR leukemia; 69.2% with RPMI-8226 leukemia; 87.2% in the experiment on OVCAR-8 ovarian; 93.8% in the experiment with OVCAR-5 ovarian; 80% with OVCAR-4 ovarian; 86.2% in the experiment with IGROV1 ovarian. Moreover, the growth with OVCAR-3 ovarian is 98.3%; in the experiment on HS 578T breast, 79.4%; in the experiment on NCI/ADR-RES ovarian it was 84.9%; in the experiment with T-47D breast, 65.9%; in the experiment on BT-549 breast it was 96.3%; in the experiment with MDA-MB-435 melanoma, -1.71% (active). The growth in the experiment on SW-620 colon was 96.6%; with MCF7 breast, 61.8%; with HCT-116 colon, 58.4%; in the experiment with HCC-2998 colon, 96.6%; with KM12 colon, 88.1%.
In the case of `COC(=O)c1cnc2c(c1)Oc1ccc(Cl)cc1-c1cc(C)nn1-2`, the growth is 89.3% with SR leukemia; 95.6% with RPMI-8226 leukemia; 96% in the experiment on OVCAR-8 ovarian; 89% with OVCAR-5 ovarian; -13.1% (active) in the experiment on OVCAR-4 ovarian; 76.6% with SK-OV-3 ovarian. Also, the growth in the experiment with OVCAR-3 ovarian is 44.5%; with HS 578T breast, 56%; in the experiment with NCI/ADR-RES ovarian, 70.3%; in the experiment on T-47D breast, 59.9%; in the experiment with BT-549 breast, 83.4%; with MDA-MB-435 melanoma, 91.3%. The growth in the experiment on SW-620 colon was 66%; in the experiment on HCT-116 colon, 42.6%; in the experiment on HCC-2998 colon it was 92.1%; with KM12 colon, 85.8%.
On to `O=C(NCCc1nccs1)c1cnc2c(S)cccc2c1`, for which the growth in the experiment on SR leukemia was 14.6%; with RPMI-8226 leukemia, 26.2%; with OVCAR-8 ovarian, 29.3%; in the experiment on OVCAR-5 ovarian, 75.2%; in the experiment on OVCAR-4 ovarian, 27.1%; in the experiment on SK-OV-3 ovarian, 20.1%. Also, the growth with OVCAR-3 ovarian is 5.69% (active); with HS 578T breast, 21.5%; in the experiment on NCI/ADR-RES ovarian, 5.32% (active); in the experiment on T-47D breast, 10.8%; in the experiment on BT-549 breast, 48.1%; with MDA-MB-435 melanoma, 26.4%. Besides, the growth was 4.05% (active) with SW-620 colon; -3.22% (active) in the experiment with MCF7 breast; 2.16% (active) in the experiment with HCT-116 colon; 35.5% with HCC-2998 colon; 19.6% in the experiment with KM12 colon.
As to `CN(C)Cc1cccs1`, the growth in the experiment with SR leukemia is 114%; in the experiment on RPMI-8226 leukemia, 102%; in the experiment on OVCAR-8 ovarian it was 97%; in the experiment on OVCAR-5 ovarian, 98.5%; with OVCAR-4 ovarian, 109%; in the experiment on SK-OV-3 ovarian, 87.8%. In addition, the growth in the experiment on OVCAR-3 ovarian was 101%; with HS 578T breast, 102%; in the experiment with NCI/ADR-RES ovarian it was 101%; in the experiment with T-47D breast, 83.9%; in the experiment on BT-549 breast, 96.6%; with MDA-MB-435 melanoma, 118%. Moreover, the growth in the experiment on SW-620 colon is 108%; with MCF7 breast, 103%; in the experiment with HCT-116 colon, 89%; with HCC-2998 colon it was 96.6%; with KM12 colon, 101%.
Regarding `CCCCCC(CCC)COC(=O)c1ccc(OC)cc1` (stereo unspecified), the growth in the experiment with SR leukemia was 101%; with RPMI-8226 leukemia it was 91.8%; in the experiment with OVCAR-8 ovarian it was 96.5%; in the experiment on OVCAR-5 ovarian, 102%; with OVCAR-4 ovarian it was 109%; with SK-OV-3 ovarian, 101%. Moreover, the growth with OVCAR-3 ovarian is 111%; in the experiment with HS 578T breast, 106%; with NCI/ADR-RES ovarian, 103%; in the experiment on T-47D breast, 87.7%; in the experiment with BT-549 breast it was 104%; in the experiment with MDA-MB-435 melanoma it was 106%. Also, the growth in the experiment with SW-620 colon is 104%; in the experiment with MCF7 breast, 92.5%; in the experiment on HCT-116 colon, 100%; with HCC-2998 colon, 99.5%; in the experiment with KM12 colon it was 109%.
As for `C[C@H](NC(=O)[C@@H]1CSSC[C@@H](NC(=O)Cc2nc3ccccc3cc2O)C(=O)NCC(=O)N1C)c1ccccc1`, the growth is -3.15% (active) in the experiment with SR leukemia; 87.2% with RPMI-8226 leukemia; 95.2% in the experiment on OVCAR-8 ovarian; 104% in the experiment on OVCAR-5 ovarian; 63.6% in the experiment on OVCAR-4 ovarian; 88.4% with SK-OV-3 ovarian. In addition, the growth in the experiment on OVCAR-3 ovarian was 99%; in the experiment with HS 578T breast, 94.2%; in the experiment with NCI/ADR-RES ovarian, 101%; with T-47D breast it was 77.1%; in the experiment with BT-549 breast, 83.8%; in the experiment with MDA-MB-435 melanoma it was 70.7%. Moreover, the growth with SW-620 colon is 94%; in the experiment with MCF7 breast it was 51.7%; with HCT-116 colon it was 44.7%; in the experiment on HCC-2998 colon, 94.9%; in the experiment with KM12 colon it was 56%.
For the compound `C/C=C\COc1cc(C)c(Cl)cc1Cl`, the growth in the experiment with SR leukemia is 107%; with RPMI-8226 leukemia, 99.7%; with OVCAR-8 ovarian, 99.4%; in the experiment on OVCAR-5 ovarian it was 108%; with OVCAR-4 ovarian, 94.7%; in the experiment on IGROV1 ovarian, 107%. In addition, the growth was 116% in the experiment on OVCAR-3 ovarian; 121% in the experiment with HS 578T breast; 115% with NCI/ADR-RES ovarian; 105% in the experiment on T-47D breast; 126% in the experiment with BT-549 breast; 98% with MDA-MB-435 melanoma. Also, the growth with SW-620 colon was 96.2%; in the experiment on MCF7 breast, 98.4%; in the experiment on HCT-116 colon, 110%; in the experiment on HCC-2998 colon, 118%; in the experiment on KM12 colon, 109%.
